Holding throughout (test): NCI-60 one-dose screen, 48 h (100 = growth as untreated, 0 = no growth, -100 = all killed)
Common to all, as to settings: 10 µM unless noted

For experiment [1], the system named is NCI-H23 lung.
Experiment [2] deals with NCI-H226 lung.
Experiment [3] has as its system NCI-H322M lung.
In experiment [4] the test system is HOP-62 NSCLC.
The subject of experiment [5] is NCI-H460 lung.
Experiment [6] deals with HOP-92 NSCLC.
The subject of experiment [7] is NCI-H522 lung.
The test system of experiment [8] is A549/ATCC NSCLC.
Experiment [9] concerns 786-0 renal.
In experiment [10] the test system is COLO 205 colon.
Experiment [11] deals with DU-145 prostate.
Experiment [12] has as its system MALME-3M melanoma.
Experiment [13] deals with MDA-MB-231 breast.
The test system of experiment [14] is RXF 393 renal.
The test system of experiment [15] is SF-268 CNS.
Experiment [16] has as its system SF-295 CNS.
In experiment [17] the test system is SF-539 CNS.
The subject of experiment [18] is UACC-257 melanoma.
Experiment [19] concerns M14 melanoma.

This is part of a sample that, as a whole, favours compounds with a hit. Of some 83,000 tested, about 20% had one in any assay.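 Cells were grown in 96-well plates and exposed to the test compound at a single concentration for 48 hours; results are reported as percent growth, with values below 10 considered active.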 Unmarked numbers belong to inactive results. Activity calls are given as the source filed them.

Regarding `CCCc1nn2c(CCC(=O)c3nc4ccc([N+](=O)[O-])cc4[nH]3)nnc2s1`, the growth in experiment [1] was 94.4%; in experiment [2], 102%; in experiment [3] it was 97.9%; in [4], 106%; in [5] it was 104%; in [6] it was 114%. The growth in experiment [7] was 104%; in [8], 99.9%; in experiment [9], 108%; in experiment [10] it was 112%; in experiment [11], 108%; in experiment [12], 105%. For the same compound, the growth was 95.9% in experiment [13]; 114% in experiment [14]; 100% in experiment [15]; 104% in experiment [16]; 103% in experiment [17]; 113% in [18]. Also, the growth in experiment [19] was 99.6%.

In the case of `C=C1C(=O)O[C@H]2[C@H]1CC/C(COC(=O)c1cccc3ccccc13)=C\CC[C@@]1(C)O[C@@H]21`, the growth in experiment [1] is 0.789% (active); in experiment [2] it was -79.9% (active); in experiment [3] it was 36.8%; in experiment [4], -45.7% (active); in experiment [5], 7.53% (active); in [6], -67.9% (active). In addition, the growth in experiment [7] was -84.5% (active); in experiment [8], -55% (active); in experiment [9], -77.9% (active); in [10] it was -70.7% (active); in experiment [11], -95.1% (active); in experiment [12], -74.5% (active). Also, the growth in [13] was -67.7% (active); in [14] it was -89.6% (active); in experiment [15] it was -66.4% (active); in experiment [16], 47.8%; in experiment [17], -93.1% (active); in experiment [18], -13.9% (active). In addition, the growth in experiment [19] is -58.7% (active).

On to `Clc1ccc2c(NCCNc3nc(Cl)nc4ccccc34)ccnc2c1`, for which the growth in experiment [1] was -61.7% (active); in experiment [2], -80% (active); in experiment [3], -26.4% (active); in [4], -68.6% (active); in [5] it was -65.4% (active); in experiment [6], -67.6% (active). The growth is -84.6% (active) in experiment [7]; -88% (active) in [8]; -94.1% (active) in experiment [9]; -85.8% (active) in experiment [10]; -3.33% (active) in experiment [11]; -87.3% (active) in experiment [12]. Further, the growth in [13] was -87.8% (active); in [14], -77.2% (active); in [15], -58.1% (active); in [16], -76.7% (active); in experiment [17], -84% (active); in experiment [18] it was 91.1%. In addition, in experiment [19], the growth was -89.1% (active).

With `O=C(Nc1ccc(F)cc1)Nc1ccc(Br)c(C(F)(F)F)c1`, the growth in experiment [1] was -7.43% (active); in experiment [2], -6.87% (active); in [3] it was 22%; in experiment [4], 23.2%; in experiment [5] it was 4.62% (active); in experiment [6], -13.3% (active). The growth is -16.9% (active) in [7]; 10.2% in experiment [8]; 13.6% in [9]; -27.3% (active) in experiment [10]; 22.3% in experiment [11]; -6.11% (active) in [12]. Besides, the growth in experiment [13] was 7.99% (active); in [14], 26.8%; in experiment [15], 22%; in experiment [16], 3% (active); in experiment [17] it was 19.9%; in experiment [18], 1.49% (active). Further, in experiment [19], the growth was 15.3%.

With `S=c1[nH]nc(Cn2c3ccccc3c3ccncc32)o1`, the growth in experiment [1] was 107%; in [2], 107%; in experiment [3], 106%; in experiment [4], 95.1%; in experiment [5] it was 100%; in [6], 109%. In addition, the growth in experiment [7] is 91.3%; in experiment [8], 90.7%; in experiment [9], 99.2%; in experiment [10], 104%; in experiment [11], 108%; in experiment [12], 100%. The growth in [13] is 100%; in experiment [14] it was 112%; in experiment [15], 103%; in [16] it was 108%; in experiment [17], 101%; in [18] it was 89.7%. Further, in [19], the growth was 101%.

For the compound `C=C1C(=O)O[C@H]2[C@H]1CC/C(COC(=O)c1cc(OC)c(OC)c(OC)c1)=C\CC[C@@]1(C)O[C@@H]21`, the growth was 8.29% (active) in experiment [1]; -12.1% (active) in [2]; 52.9% in experiment [3]; 22% in [4]; 16.1% in [5]; -59.5% (active) in experiment [6]. For the same compound, the growth was -88.4% (active) in experiment [7]; 24.7% in experiment [8]; -90.9% (active) in experiment [9]; -73.4% (active) in [10]; -23.8% (active) in experiment [11]; -57.7% (active) in experiment [12]. Moreover, the growth is -39% (active) in experiment [13]; -87.8% (active) in experiment [14]; 16.5% in experiment [15]; 51% in experiment [16]; -48.3% (active) in [17]; -41.3% (active) in experiment [18]. The growth in experiment [19] is -36.7% (active).

Consider `O=C(O)c1cn(C2CC2)c2cc(N3CCN(C(=O)CSc4nc(NS(=O)(=O)c5ccccc5)cc(=O)[nH]4)CC3)c(F)cc2c1=O`, for which the growth was 94.3% in experiment [1]; 96.2% in experiment [2]; 92.5% in [3]; 116% in [4]; 96.2% in experiment [5]; 106% in [6]. The growth in experiment [7] was 95.6%; in experiment [8], 110%; in experiment [9], 111%; in experiment [10], 109%; in [11] it was 101%; in experiment [12], 82.4%. The growth in [13] was 100%; in experiment [14] it was 112%; in experiment [15] it was 93.7%; in [16] it was 104%; in experiment [17], 98.1%; in experiment [18], 95%. Further, the growth in [19] was 83.7%.

These data come from PubChem BioAssay (NCI).
